Measurements published in PubChem BioAssay AID624354 (Sanford-Burnham Center for Chemical Genomics, 2012).
Screen size: about 360,000 compounds; about 3,800 (1.1%) were called active. The sample as a whole holds a higher share of actives than the screen did. Values without a mark were called inactive.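 The calls were made as follows: active = compounds causing at least 50% loss of cell viability in the single-dose screen, relative to plate controls; inactive = the rest.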

Experiment: TRAIL-exposed caspase-8 expressing cell killing – NB7+C8 cells, ATPlite luminescence, TRAIL sensitizer project, primary screen (AID 624354)
Conditions: at 10 µM, stronger effect = higher value

| Structure (SMILES) | inhibition (viability loss, TRAIL sensitization) |
| --- | --- |
| CCOc1ccc(/C=N\NC(=O)c2c(C)nc3cc(C)ccn23)cc1 | 7.46% |
| COC(=O)[C@@]1(Sc2ccc(C)cc2)CC(=O)N(c2cccc(SC)c2)[C@@H]1c1ccccc1 | 24.6% |
| Cc1ccc(C(=O)O/N=C(\N)c2ccccn2)cc1Cl | 74.5% (active) |
| CN(C)CCNC(=O)c1cccc(-c2cnc3c(NC=O)cc(-c4cccc(C(F)(F)F)c4)cn23)c1 | 59.1% (active) |
| CCOc1ccc(-c2ccc(SCC(=O)N3CCOCC3)nn2)cc1 | 50.6% (active) |
| C[C@@H](Nc1nc(-c2ccccc2)nc2c1oc1ccccc12)C(=O)O | -9.15% |
| CC(O)c1nc2c(c(=O)n(C)c(=O)n2C)n1C (stereo not given) | -4.64% |
| CCCCc1nc(NCCN)c(C#N)c2c1CSC(C)(C)C2 | 57.7% (active) |
| Cc1ccc(N2C(=O)C3C(c4ccccc4)(C2=O)C3(c2ccccc2)c2ccccc2)cc1 (stereo not given) | 11.6% |
| CC(OC(=O)CNC(=O)c1ccco1)C(=O)Nc1ccc(Cl)cn1 (stereo not given) | 8.79% |
| COc1cccc2c1C(=O)c1c(O)c3c(c(O)c1C2=O)CC(O)(C(C)=NNC(=O)c1ccc(Cl)c(Cl)c1)CC3OC1CC(N)C(O)C(C)O1 (stereo not given) | 55.5% (active) |
| O=C(CCl)N(Cc1cccc([N+](=O)[O-])c1)c1cccc(Cl)c1 | 92.3% (active) |
| CN(C(=O)CSc1nnc(-c2ccc3c(c2)OCO3)o1)C1CCS(=O)(=O)C1 (stereo not given) | -7.74% |
| COc1ccccc1NC1=NC(c2ccc(Cl)cc2)N=C(N)N1 (stereo not given) | -3.71% |
| CN(Cc1cccs1)C(=O)CN1C(=O)c2ccccc2S1(=O)=O | -16.6% |
| O=C(Nc1ccc2c(c1)OCCO2)C(C1CC1)N1CCC(Cc2ccccc2)CC1 (stereo not given) | 1.75% |
| CC(=O)Nc1ccc2nc(NC(=O)CS(=O)(=O)c3ccc(F)cc3)sc2c1 | -11.1% |
| CN(C(=O)CN1C(=O)/C(=C/c2ccc(Cl)cc2)SC1=S)C1CCS(=O)(=O)C1 (stereo not given) | 10.1% |
| Cc1noc(C)c1NC(=O)N(C)C[C@@H]1Oc2cc(Br)ccc2S(=O)(=O)N([C@@H](C)CO)C[C@H]1C | 8.07% |
| COc1ccc(C(=O)NC(C)c2nccs2)cc1OC1CCN(C(C)C)CC1 (stereo not given) | -24.4% |
| COc1cccc(C(=O)Nc2ccc3nc4n(c(=O)c3c2)CCCCC4)c1 | 23.6% |
| Cc1cc(N=Nc2ccc3ccccc3c2)ccc1O | 55.4% (active) |
| CCCc1cc(=O)[nH]c(SCC(=O)c2c(N)n(CC(C)C)c(=O)n(C)c2=O)n1 | 84.5% (active) |

| Structure (SMILES) | inhibition (viability loss, TRAIL sensitization) |
| --- | --- |
| S=c1[nH]nc(/C=C/c2ccccc2)o1 | 0.666% |
| NC(N)=N/N=C/c1ccc(OCc2ccc(Cl)cc2Cl)cc1 | 50.1% (active) |
| N#CCCn1ncc2ccccc21 | -30.7% |
| CCOc1ccc(C(C)=O)cc1COC(=O)c1cnc(Cl)c(Cl)c1 | 64.1% (active) |
| Cc1ccc(NC(=O)CSCC(=O)N2CCOCC2)cc1 | -10.5% |
| CC(C)NC(=O)N1CCN(c2ccncc2S(=O)(=O)N2CCCCC2)CC1 | -3.19% |
| C/C(=N\NC(=O)COc1ccc(C)cc1[N+](=O)[O-])c1ccc2c(c1)OCCO2 | -2.67% |
| O=C(NNS(=O)(=O)c1ccccc1)c1cnn(-c2ccc(Cl)cc2)c1C(F)(F)F | 18.4% |
| CCOC(=O)C(=Cc1ccccc1)C(=O)c1ccccc1 | 18.2% |
| Cc1ccsc1C(=O)OCC(=O)c1cc(C)n(CC2CCCO2)c1C (stereo not given) | 75.4% (active) |
| OCCCNC(c1ccccc1)c1ccc(O)cc1 (stereo not given) | 20.3% |
| COc1ccc(C(=O)NC(Cc2ccc(OC(=O)c3ccc(OC)cc3)cc2)C(=O)O)cc1 (stereo not given) | 7.3% |
| CCc1nc2ccc(C(=O)Nc3cccc(OC)c3)cn2c1N(CCC(C)C)CCN(C)C | 15.5% |
| O=c1c(-c2ccccc2)cnc2n1CCS2 | -0.958% |
| CCOC(=O)c1c(NC(=O)CCl)sc(C(=O)N(CC)CC)c1C | 92.5% (active) |
| Cc1ccc(NC(=O)c2oc3ccccc3c2C)c([N+](=O)[O-])c1 | 3.18% |
| OC(CNCc1ccc(Cl)c(Cl)c1)c1ccccc1 (stereo not given) | 1.28% |
| Cc1ccc(-c2nc3ccc(Br)cn3c2Cc2ccccc2C(F)(F)F)cc1 | 12.7% |
| O=[N+]([O-])c1ccc(N=NNc2ccc([N+](=O)[O-])cc2)cc1 | 13.8% |
| Cn1c(NN)nc2sc3c(c2c1=O)CCC3 | -10.7% |
| O=C(CN1CCc2cc3c(cc2C1)OCCCO3)Nc1ccccc1 | -22% |
| CSc1cc(C)[nH]c(=O)n1 | -4.86% |
| COc1ccc(CCNc2cc(N3CCN(C(=O)c4ccccc4OC)CC3)ccc2[N+](=O)[O-])cc1OC | 39.3% |

| Structure (SMILES) | inhibition (viability loss, TRAIL sensitization) |
| --- | --- |
| CCOC(=O)N1CCN(S(=O)(=O)c2ccc(C(=O)Nc3ccc(F)cc3F)cc2)CC1 | 4.58% |
| COc1ccc(-n2cnc3cc(NCc4ccco4)ccc32)cc1 | 16.5% |
| CCOC(=O)C1CCCN(C(=O)c2ccc(N(C)C)cc2)CC1 (stereo not given) | -15.3% |
| Cc1cc(C)c(S(=O)(=O)NN=C2c3ccccc3[C@H]3Cc4csc[n+]4[C@@H]23)c(C)c1 | -3.55% |
| Cn1c(=O)[nH]c(=O)c2c1[nH]c(=S)n2Cc1ccccc1 | 7.43% |
| CC(C)(C)Oc1ccccc1Nc1nc(NCCO)nc(N2CCCC2)n1 | -17.8% |
| CCOCCCN(C(=O)Cn1nnc(-c2ccc(OC)c(OC)c2)n1)C(CC)C(=O)NC1CCCC1 (stereo not given) | -5.95% |
| CCN(CC)CCCC(C)n1c2nc(=O)[nH]c(=O)c-2nc2cc(Cl)ccc21 (stereo not given) | 48.4% (active) |
| Cc1ccc(NC(=O)N2CCC(C(=O)NCc3ccc(F)cc3)CC2)cc1 | 1.96% |
| Cc1cc(C)cc(NC(=O)CSc2ccccc2)c1 | -3.71% |
| O=C(CCl)Nc1ccc(Sc2ccc(NC(=O)CCl)cc2)cc1 | 51.1% (active) |
| COc1ccc(/C=C/CN2CCN(Cc3ccc(C)cc3)C(CCO)C2)cc1 (stereo not given) | -0.778% |
| COC(=O)C[C@@H]1C=C[C@@H](NS(=O)(=O)c2cccc(OC)c2)[C@@H](CO)O1 | 4.54% |
| CCOC(=O)C1=C(C)NC(C)=C(C(=O)OCC)C1C1=COCCO1 | -19.1% |
| O=C(c1ccc(F)cc1)N1CCC(n2nnc3ccccc32)CC1 | -1.41% |
| O=C(CSC(=S)N1CCCCC1)c1c(F)cccc1F | 3.44% |
| O=c1oc(/C=C/c2ccccc2)nc2ccccc12 | 77.8% (active) |
| COc1ccc(C2SCCN2S(=O)(=O)c2ccccc2)cc1OC (stereo not given) | 0.617% |
| Cc1ccc(S(=O)(=O)N2CCC3(CC2)OCCO3)c(C)c1 | 1.61% |
| Cc1nc2nc[nH]n2c(=O)c1NC(=O)c1cccc(OCC(C)C)c1 | -7.44% |
| CCOc1ccccc1-n1c(SCC(=O)N2CCCC2)nnc1-c1ccoc1C | 2.53% |
| Cc1ccc(NC(=O)CCOc2ccccc2)cc1S(=O)(=O)Nc1ccccc1Cl | 5.58% |
| CC(C)Nc1ccc(-n2nc3ccccc3[n+]2[O-])cc1 | 54.6% (active) |

| Structure (SMILES) | inhibition (viability loss, TRAIL sensitization) |
| --- | --- |
| O=C(CSc1ncnc2c1nnn2Cc1ccc(F)cc1)NC1CCCC1 | -9.39% |
| Cc1ccc(NNC(=O)C2CCC2)cc1C | -7.51% |
| CC(=O)c1cccc(-c2cnc3c(NC=O)cc(-c4ccc(N(C)C)cc4)cn23)c1 | 17.5% |
| NC(=O)c1ccc(N2CCOCC2)nc1 | -4.39% |
| CCOc1ccc(-c2nnc(-c3ccco3)o2)cc1 | 55.3% (active) |
| CC(=O)N1CCCc2cc(S(=O)(=O)N3CCCC(C(=O)N4CCN(c5cccc(Cl)c5)CC4)C3)ccc21 (stereo not given) | 35.8% |
| Cc1ccc(C(=O)N/C(=C/c2ccco2)C(=O)NCCc2c[nH]c3ccccc23)cc1C | -2.25% |
| CC(C)Oc1ccc(/C=C(\NC(=O)/C=C/c2ccco2)C(=O)NCCc2nc3ccccc3[nH]2)cc1 | -11.3% |
| COCOc1cccc(CN2CCC(C)(Oc3ccc(SC)cc3)C2)c1 (stereo not given) | 10.9% |
| O=C(NCc1cccnc1)c1ccccc1NC(=O)c1c(F)cccc1F | -13.9% |
| N=c1c2c3c(sc2nc2n1CCCCC2)CCCC3 | 0.553% |
| CC(C)OC(=O)c1ccc(NCc2cc(O)ccc2O)cc1Cl | 78.8% (active) |
| O=C(COC(=O)/C=C/c1ccc(OC(F)F)cc1)NC1CCCCC1 | -8.42% |
| Cc1ccc(/C=C2\CCn3c2nc2cc(C(=O)O)ccc2c3=O)c(C)c1 | 5.96% |
| Cc1nc(N2CCCC2C(=O)O)c2oc3ccccc3c2n1 (stereo not given) | -12.2% |
| CCOc1ccccc1/C=N/Nc1nc2ccccc2o1 | -8.7% |
| COC(=O)c1sc(NC(=O)COC(=O)C2CCC2)c(C(=O)OC)c1C | -0.357% |
| Cc1ccc(C)c(NC(=O)CSc2nc3c(oc4ccccc43)c(=O)n2-c2ccccc2)c1 | -5.26% |
| COc1ccc(C(O)c2nc(-c3ccc4c(c3)OCO4)cs2)cc1 (stereo not given) | -6.82% |
| Cc1ccccc1OCC(=O)NCC(=O)OCC(=O)c1ccc2ccccc2c1 | -20.2% |
| N#Cc1ccc(CN2CCN(CC(=O)Nc3ccccc3C(=O)NC3CC3)CC2)cc1 | -1.82% |
